# In PubChem BioAssay AID743258 (The Scripps Research Institute Molecular Screening Center, 2014):
# Hit rate of the full screen: of about 3,300 compounds, about 100 (3%) were called active. Cut-off read from the data, not from the text of the source: active = inhibition above about 9.5%; inactive = the rest. A selection follows.
# Target: 1-phosphatidylinositol 4,5-bisphosphate phosphodiesterase gamma-1 (Homo sapiens) (UniProt P19174)
# Assay: PLC-gamma1 enzyme inhibitors, counter-screen for PLC-beta3 inhibitor project, biochemical, fluorescence (AID 743258)
# Details: purified PLC-gamma1, fluorogenic substrate, at 12.3 µM, stronger effect = higher value
# Chain of 1-phosphatidylinositol 4,5-bisphosphate phosphodiesterase gamma-1 (Homo sapiens) (P19174 whole entry, looked up): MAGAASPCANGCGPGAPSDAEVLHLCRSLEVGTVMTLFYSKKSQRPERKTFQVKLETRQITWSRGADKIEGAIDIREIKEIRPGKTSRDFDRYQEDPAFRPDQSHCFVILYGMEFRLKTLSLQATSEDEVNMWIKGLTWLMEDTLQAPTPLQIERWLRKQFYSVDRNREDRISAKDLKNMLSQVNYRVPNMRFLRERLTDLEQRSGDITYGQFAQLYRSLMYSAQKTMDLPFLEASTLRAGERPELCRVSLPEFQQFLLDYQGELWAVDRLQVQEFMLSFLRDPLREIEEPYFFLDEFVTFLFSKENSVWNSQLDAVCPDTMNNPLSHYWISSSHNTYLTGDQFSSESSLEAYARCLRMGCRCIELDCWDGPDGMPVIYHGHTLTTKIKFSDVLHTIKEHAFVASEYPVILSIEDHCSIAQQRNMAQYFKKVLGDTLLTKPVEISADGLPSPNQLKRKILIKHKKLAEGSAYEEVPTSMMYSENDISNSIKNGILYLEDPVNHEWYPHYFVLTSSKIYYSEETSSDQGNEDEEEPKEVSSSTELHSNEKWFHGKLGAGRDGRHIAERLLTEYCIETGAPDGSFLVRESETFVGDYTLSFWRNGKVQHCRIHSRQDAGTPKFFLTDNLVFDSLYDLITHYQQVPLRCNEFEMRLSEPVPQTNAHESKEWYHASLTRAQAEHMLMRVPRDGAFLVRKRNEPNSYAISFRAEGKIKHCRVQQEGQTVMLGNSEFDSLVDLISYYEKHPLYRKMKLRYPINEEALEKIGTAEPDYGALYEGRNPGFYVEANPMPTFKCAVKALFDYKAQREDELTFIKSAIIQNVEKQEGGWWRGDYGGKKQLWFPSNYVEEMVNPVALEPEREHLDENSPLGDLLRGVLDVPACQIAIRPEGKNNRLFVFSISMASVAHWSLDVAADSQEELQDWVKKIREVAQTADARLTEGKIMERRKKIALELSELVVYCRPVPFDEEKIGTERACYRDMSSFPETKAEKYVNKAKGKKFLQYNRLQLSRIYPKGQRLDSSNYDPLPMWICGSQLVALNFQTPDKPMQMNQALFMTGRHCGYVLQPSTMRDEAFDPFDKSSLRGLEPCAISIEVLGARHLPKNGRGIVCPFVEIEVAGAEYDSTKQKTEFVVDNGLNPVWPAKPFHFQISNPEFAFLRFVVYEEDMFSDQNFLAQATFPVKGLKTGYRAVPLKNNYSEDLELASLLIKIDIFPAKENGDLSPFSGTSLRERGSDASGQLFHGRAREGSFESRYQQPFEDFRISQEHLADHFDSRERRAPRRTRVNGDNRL
row,Compound,inhibition
1,CCOc1ccc(OCC)c(NC(=O)CSc2nnc(Cn3cnc4ccccc43)n2C)c1,-2.36% (inactive)
2,CCOc1ccc(NC(=O)[C@H](C)NC(=O)C2CC(=O)N(c3ccc(OC)cc3)C2)cc1 (stereo partly drawn),-8.84% (inactive)
3,FC(F)(F)c1cnc(Oc2ccccc2-c2nnc(-c3ccc(Cl)cc3)o2)c(Cl)c1,-5.48% (inactive)
4,CCn1c(SCC(C)=O)nc2sc3c(c2c1=O)CCCC3,-3.1% (inactive)
5,CS(=O)(=O)N(Cc1ccc(Cl)cc1)c1ccc(C(=O)NCCSCc2ccco2)cc1,0.35% (inactive)
6,CCOc1ccccc1NC(=O)CCN1CCN(S(=O)(=O)c2ccc(OC)cc2)CC1,-1.14% (inactive)
7,O=C(Nc1cccc([N+](=O)[O-])c1)Nn1cnnc1,0.91% (inactive)
8,O=C(C(c1ccccc1)c1ccccc1)N1CCN(CC(O)COc2ccccc2)CC1 (stereo not drawn),0.93% (inactive)
9,COC(=O)C[C@@H]1CC[C@@H]2[C@H](COc3ccc(NC(=O)c4cccc(F)c4)cc3C(=O)N2C)O1,6.24% (inactive)
10,Cc1ccc(C)c(N2CCN(S(=O)(=O)c3c(C)[nH]c(C)c3C(=O)N3CCCC3)CC2)c1,-8.57% (inactive)
11,Cc1c(C#N)c2ncn(CC#N)c(=O)c2n1-c1ccccc1,-8.35% (inactive)
12,CC1(C(=O)NCc2ccccc2)CSCC(=O)N1CCCN1CCOCC1 (stereo not drawn),-9.79% (inactive)
13,CCCCn1c(SCC(=O)N2CCCC2=O)nc2cc(S(N)(=O)=O)ccc21,-2.51% (inactive)
14,CCOC(=O)Nc1ccc(NC(=O)OCC)cc1,5.66% (inactive)
15,NC1=CC(=O)C(=O)c2cccnc21,0.29% (inactive)
16,CC(C)Oc1ccc(CC(=O)NNC(=S)Nc2ccc(Br)cc2)cc1,-9.3% (inactive)
17,C[C@]12c3[nH]c4ccc(Cl)cc4c3CCN1C(=O)[C@@H](CC(=O)NCCCn1ccnc1)C[C@@H]2C(=O)N1CCOCC1,-7.65% (inactive)
18,Cc1c(C(=O)c2cccc([N+](=O)[O-])c2)c2ccccn2c1CCC#N,-0.24% (inactive)
19,COc1ccc([N+](=O)[O-])cc1N(CC(O)Cn1nnc2ccccc21)S(=O)(=O)c1ccc(C)cc1 (stereo not drawn),-0.66% (inactive)
20,COc1ccc(S(=O)(=O)N2CCC(C(=O)OCC(=O)c3ccccc3)CC2)cc1[N+](=O)[O-],8.79% (inactive)
21,O=C1NC2(CCCCC2)N=C1c1ccccc1,-5.81% (inactive)
22,CN(C(=O)c1cccc(NC(=O)Cc2cccc([N+](=O)[O-])c2)c1)C1CCCCC1,-5.4% (inactive)
23,CC(C)(C)c1ccc(C(=O)Nc2cc(Cl)c(Br)cc2C(=O)O)cc1,-7.48% (inactive)
24,COCCNC(=O)C(c1ccc(O)cc1)N(C(=O)CCC(=O)Nc1nccs1)c1ccc(C)cc1 (stereo not drawn),0.09% (inactive)
25,CCC1S/C(=N/N=C/c2ccco2)NC1=O (stereo not drawn),-2.12% (inactive)
26,O=C(CCNS(=O)(=O)c1ccc(Br)cc1)NCC1CCCO1 (stereo not drawn),-3.55% (inactive)
27,Cc1nc2ccc(NC(=O)c3cccc(S(=O)(=O)N4CCOCC4)c3)cc2s1,-12.2% (inactive)

row,Compound,inhibition
1,COc1ccc(-c2ccc(CN3C(CC(C)C)C(=O)N(Cc4cn(CC5CCCCC5)nn4)CCS3(=O)=O)cc2)cc1 (stereo not drawn),0.15% (inactive)
2,S=c1[nH]nc(-c2cccnc2)n1/N=C/C(Cl)=C\c1ccccc1,-4.71% (inactive)
3,Cc1ccc(S(=O)(=O)Cn2nnnc2CN2CCN(Cc3ccc4c(c3)OCO4)CC2)cc1,0.94% (inactive)
4,COc1cc(OC)nc(S(C)(=O)=O)n1,1.91% (inactive)
5,COc1ccc(C(N)c2csc(NC(=O)Nc3cccc(C(F)(F)F)c3)n2)cc1 (stereo not drawn),-0.69% (inactive)
6,COc1cc(NC(=O)COC(=O)c2ccc([N+](=O)[O-])s2)cc(OC)c1OC,-0.3% (inactive)
7,C=CCN(c1ccc(Cl)cc1)S(=O)(=O)c1cccc(C(=O)OCC(=O)N(C)C)c1,-6.25% (inactive)
8,O=C(c1ccc2c(c1)OCO2)N1CCNc2ccccc2C1,-5.39% (inactive)
9,Cc1ccccc1C(=O)Nc1ccccc1Sc1ccccc1,-2.19% (inactive)
10,COc1ccc(CCNC(=O)COC(=O)Cc2ccccc2F)cc1,-5.86% (inactive)
11,CCc1ccc(-c2nc(SCC(=O)NC3CCCC3)n[nH]2)cc1,-6.5% (inactive)
12,CC(C)n1c(CN2CCN(Cc3ccccc3)CC2)nc2ccccc21,-8.55% (inactive)
13,Cc1nc(Nc2ccccc2C)c2cnn(C)c2n1,-6.74% (inactive)
14,COC(=O)N(C)C[C@@H]1OCc2cnnn2CCCC(=O)N([C@@H](C)CO)C[C@@H]1C,-7.63% (inactive)
15,Cc1cccc(C(=O)NCCCN2CCCC2=O)c1,-4.45% (inactive)
16,CN(C)S(=O)(=O)c1cccc(NC(=O)COC(=O)C2(c3ccccc3F)CCCC2)c1,-1.97% (inactive)
17,Cc1ccc(C(=O)N2CCN(C(=O)N3CCOCC3)CC2)cc1,-6.45% (inactive)
18,Cc1cc(C)c(NC(=O)CN2CCOCCOCCOCCOCC2)c(C)c1,-2.06% (inactive)
19,O=C1CS(=O)CN1c1ccc(Oc2ccccc2)cc1 (stereo not drawn),24.1% (active)
20,O=C(NCc1cccnc1)c1cc(C2CCCCN2C(=O)CCc2ccccc2)on1 (stereo not drawn),-6.35% (inactive)
21,CC(C)Cn1cnc2c1c(=O)n(CC(O)c1ccccc1)c(=O)n2CC(C)C (stereo not drawn),-3.61% (inactive)
22,Nn1cnnc1N/N=C/c1cc([N+](=O)[O-])c(Cl)cc1Cl,-3.65% (inactive)
23,CC(C)CCSc1ncnc2c1oc1nc3c(cc12)COC(C)(C)C3,-6.65% (inactive)
24,Cc1ccc(/C=N/NC(=O)CSc2nc3ccccc3o2)cc1,-5.43% (inactive)
25,CCOC(=O)N1CCC(c2cc(=O)n(-c3ccccc3)[nH]2)CC1,2.8% (inactive)
26,O=C(NCc1ccc(F)cc1F)[C@@H]1CCCN1C(=O)[C@@H]1CCCN1C(=O)c1cccc(Cl)c1,-4.84% (inactive)
